Measured values reported in PubChem BioAssay.
Where “and” joins values, the source holds several entries; their conditions need not be identical. Equal values may be shown once. Calls of active or inactive are those of the source.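 The calls were made as follows, unless noted: active = normalized viability below 100% at a tested concentration; inactive = the rest.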

Tests used:
[1] = stimulators of nuclear beta-catenin in C2C12, primary screen, imaging, WNT3A-conditioned medium, mouse C2C12, NPC library (AID 1117326; in the data active = nuclear beta-catenin stimulation mostly above about 4.2%, no sharp cut-off; inactive = mostly below about 10%); settings: stronger effect = higher value
[2] = stimulators of insulin release from INS-1E, primary screen, cell-based, 5 mM glucose, NPC library (AID 1117329;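 active = compound raises insulin release from rat beta cells at 5 mM glucose, no numeric limit stated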); settings: rat INS-1E insulin secretion, at 10 µM, stronger effect = higher value
[3] = growth inhibition of GSK3B-pretreated HCT116 cells – cell-based, CellTiter-Glo, 0.2 to 20 µM (AID 1117336;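 active = compounds lowering colon cancer cell viability after pretreatment blocking the GSK3B kinase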); settings: HCT116 viability after GSK3B inhibitor, at 20 µM, stronger effect = higher value
[4] = inhibition of endothelial tube formation, primary screen, imaging, VEGF stimulated, CD31 staining, tube area, NPC library (AID 1117340;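 active = compound that reduces growth-factor-driven endothelial tube area in a mixed cell culture, no cutoff stated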); settings: VEGF-stimulated ADSC/ECFC co-culture, at 10 µM, stronger effect = higher value
[5] = glucagon-like peptide 1 release enhancers, primary assay, NCI-H716 cell line, NPC library (AID 1117341;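 active = compound raises GLP1 secretion from the human gut endocrine cells, with no numeric limit stated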); settings: NCI-H716 cells, at 10 µM, stronger effect = higher value
[6] = HCT116 colon cancer cell growth inhibition, primary screen, CellTiter-Glo luminescence, NPC library (AID 1117342;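 active = compounds that lower survival of HCT116 colon cancer cells in the luminescence readout, no numeric limit stated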); settings: at 20 µM (top of the series)
[7] = CellTiter-Glo luminescent readout of SW480 viability loss, NPC library primary (AID 1117343;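 active = compounds that lower viability of the colon cancer cells in the luminescence readout, with no numeric limit stated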); settings: CellTiter-Glo luminescence; at 20 µM (top of the series)
[8] = decreased DLD-1 cellular survival, CellTiter-Glo luminescent readout, NPC compound collection, primary HTS (AID 1117346;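 active = compounds that lower survival of DLD-1 colon cancer cells in the luminescence readout, no cutoff given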); settings: DLD-1 viability, CellTiter-Glo luminescence; at 20 µM (top of the series)
[9] = target: 6-phosphogluconate dehydrogenase, decarboxylating (Homo sapiens) (UniProt P52209); test: 6PGD enzyme inhibitors, primary screen, biochemical, human, recombinant enzyme, NADPH absorbance (AID 1159550;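 active = at least 20% inhibition of 6-phosphogluconate dehydrogenase activity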); settings: recombinant 6PGD, NADPH absorbance 341 nm; at 10 µM; stronger effect = higher value
6-phosphogluconate dehydrogenase, decarboxylating (Homo sapiens), sequence (P52209 whole entry, looked up): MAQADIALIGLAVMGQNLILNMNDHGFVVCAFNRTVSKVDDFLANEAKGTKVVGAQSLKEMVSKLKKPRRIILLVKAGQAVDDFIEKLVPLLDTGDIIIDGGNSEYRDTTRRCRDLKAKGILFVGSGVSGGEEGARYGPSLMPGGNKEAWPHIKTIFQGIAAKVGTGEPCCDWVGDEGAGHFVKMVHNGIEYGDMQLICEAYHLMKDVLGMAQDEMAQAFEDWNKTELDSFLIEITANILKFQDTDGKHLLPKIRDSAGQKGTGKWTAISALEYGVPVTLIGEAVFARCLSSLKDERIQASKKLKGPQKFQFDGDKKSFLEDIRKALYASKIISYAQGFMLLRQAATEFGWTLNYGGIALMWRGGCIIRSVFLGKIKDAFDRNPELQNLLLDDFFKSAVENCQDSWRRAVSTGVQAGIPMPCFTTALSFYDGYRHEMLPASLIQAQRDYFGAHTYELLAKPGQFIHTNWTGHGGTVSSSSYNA

[10] = modulation of C. elegans fzo-1 (AID 1259413; call rule not given here;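 also: fzo-1 mutant C. elegans worms in liquid wells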); settings: C. elegans fzo-1 modulator screen, mean read-out; stronger effect = higher value
[11] = differential killing of epithelial or mesenchymal cells, primary screen, imaging, PC-3E GFP, TEM4-18 mCherry, co-culture (AID 1345086;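 active = compounds killing one labelled cell type while sparing the other, by normalised counts and ratio limits, not self-fluorescent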;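 as to all read-outs here: cells exposed to compound for 72 h before imaging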;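 as to red/green cell ratio (normalised): normalised mesenchymal count divided by normalised epithelial count so high means epithelial killing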); settings: imaging cell counts, at 1 µM; for red/green cell ratio (normalised): actives lie on both sides, counts scaled to control wells, 1 = unselective
[12] = survival rescue of mitochondrial mutant cells in low glucose, primary screen, MELAS cybrids, Rieske KO mouse fibroblasts, CellTiter-Glo (AID 1508586;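 active = mean z-score across replicates of 1.96 or higher in either the MELAS or the Rieske mutant cell line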;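 also: z relative to plate mean and SD of compound and empty wells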)
[13] = ovarian cancer cell viability with rucaparib, profiling panel, oncology-focused library, rucaparib conditional (AID 1508598); settings: patient-derived ovarian cancer cells, CellTiter-Glo viability, 144 h, stronger effect = lower value
[14] = target: NAD(+) hydrolase SARM1 (Homo sapiens) (UniProt Q6SZW1); test: SARM1 TIR NADase inhibitors, cell lysate, NAD-Glo luminescence (AID 1508614;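 active = compound whose remaining NAD level is above about 45 nM, limit read from the data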;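 also: higher remaining NAD means stronger inhibition of SARM1 NADase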); settings: SAM-TIR HEK293T lysate NADase, at 1 µM, stronger effect = higher value
NAD(+) hydrolase SARM1 (Homo sapiens), sequence (Q6SZW1 whole entry, looked up, the tested form may be a part): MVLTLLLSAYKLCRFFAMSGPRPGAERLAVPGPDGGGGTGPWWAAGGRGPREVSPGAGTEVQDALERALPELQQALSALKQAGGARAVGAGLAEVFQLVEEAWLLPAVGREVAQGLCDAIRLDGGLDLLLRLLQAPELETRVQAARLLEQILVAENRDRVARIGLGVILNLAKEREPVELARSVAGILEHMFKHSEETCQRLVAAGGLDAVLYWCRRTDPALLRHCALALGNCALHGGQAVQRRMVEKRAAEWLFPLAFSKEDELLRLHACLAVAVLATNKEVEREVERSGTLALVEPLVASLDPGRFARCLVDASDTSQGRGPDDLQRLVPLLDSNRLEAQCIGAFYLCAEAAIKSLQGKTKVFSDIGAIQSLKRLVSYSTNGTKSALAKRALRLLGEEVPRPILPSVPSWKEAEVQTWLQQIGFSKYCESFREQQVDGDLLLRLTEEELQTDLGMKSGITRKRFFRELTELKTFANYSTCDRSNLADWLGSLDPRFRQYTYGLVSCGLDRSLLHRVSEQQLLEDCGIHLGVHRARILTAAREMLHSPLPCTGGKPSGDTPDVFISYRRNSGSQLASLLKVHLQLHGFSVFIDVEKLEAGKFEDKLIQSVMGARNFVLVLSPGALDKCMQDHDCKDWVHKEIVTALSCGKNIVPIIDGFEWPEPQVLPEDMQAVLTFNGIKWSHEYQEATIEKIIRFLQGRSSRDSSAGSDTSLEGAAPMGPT

[15] = target: Mitogen-activated protein kinase 7 (Homo sapiens) (UniProt Q13164); test: ERK5 transactivation activators in reporter cells, primary screen, cell-based, HTS (AID 1508626;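 active = luciferase signal above three times the same-plate solvent-only control wells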;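 also: luciferase driven by Gal4-ERK5 fusion binding five Gal4 sites before minimal TATA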); settings: HeLa Gal4-ERK5 transactivation, 18 h, at 5 µM, stronger effect = higher value
Mitogen-activated protein kinase 7 (Homo sapiens), sequence (Q13164 whole entry, looked up, the tested form may be a part): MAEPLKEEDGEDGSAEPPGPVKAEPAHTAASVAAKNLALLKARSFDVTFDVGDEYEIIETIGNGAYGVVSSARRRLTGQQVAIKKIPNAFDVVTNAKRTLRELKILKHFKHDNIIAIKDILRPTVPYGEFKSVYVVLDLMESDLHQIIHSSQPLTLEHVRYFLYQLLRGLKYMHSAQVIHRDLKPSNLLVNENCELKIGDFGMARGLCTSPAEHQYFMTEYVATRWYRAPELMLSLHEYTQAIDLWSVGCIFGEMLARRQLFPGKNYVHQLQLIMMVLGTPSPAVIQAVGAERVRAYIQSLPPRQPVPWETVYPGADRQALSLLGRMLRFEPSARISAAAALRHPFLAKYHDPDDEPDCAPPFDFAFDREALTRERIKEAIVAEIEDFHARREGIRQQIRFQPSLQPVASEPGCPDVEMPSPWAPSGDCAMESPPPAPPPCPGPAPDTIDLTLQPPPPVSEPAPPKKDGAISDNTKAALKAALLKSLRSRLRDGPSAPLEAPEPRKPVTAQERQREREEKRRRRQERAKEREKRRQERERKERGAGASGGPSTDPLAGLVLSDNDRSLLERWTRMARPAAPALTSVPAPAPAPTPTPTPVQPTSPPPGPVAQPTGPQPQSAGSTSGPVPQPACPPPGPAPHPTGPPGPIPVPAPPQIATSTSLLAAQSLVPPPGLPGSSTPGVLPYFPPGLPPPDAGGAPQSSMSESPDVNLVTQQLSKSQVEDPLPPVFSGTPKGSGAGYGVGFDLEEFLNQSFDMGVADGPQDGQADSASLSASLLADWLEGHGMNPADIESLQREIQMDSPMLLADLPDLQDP

F380Y = test: modulators of BK channel variants, profiling panel, selectivity assay, cell-based, U2OS BacMam, thallium flux, beta subunits (AID 1259406;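 active = thallium flux through the channel raised or lowered by more than 3 SD from vehicle-only wells, actives on both sides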;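 also: initial slope of Thallos dye fluorescence rise after thallium is added; log ratio against the mean of 0.3% DMSO vehicle wells on the same plate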); settings: at 30 µM
F380Y/beta1 = test: as above; settings: at 30 µM
F380Y/beta2Delta = test: as above; settings: at 30 µM
[16] = sensitizers of A549 cells to miR-34 induction, primary screen, imaging, A549 dox-inducible miR-34, nuclei and caspase counts (AID 1347080;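 active = compounds whose cell count with miR-34 switched on is under 0.7 times the count with it off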); settings: A549 miR-34 inducible, Hoechst nuclei count, 48 h
[17] = ICB984 medulloblastoma cell growth inhibition, synergistic combos for chromothripsis tumors, cisplatin or BGB combos (AID 1671451; call rule not given here;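 also: cells exposed for 96 hours before readout; 0% = vehicle DMSO and 100% = killing by high DMSO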); settings: ICB984 medulloblastoma cells, drug combinations, stronger effect = higher value
[18] = measured here: epithelial PC-3E GFP cell survival
[19] = measured here: mesenchymal TEM4-18 mCherry cell survival
[20] = MELAS cybrid survival, CellTiter-Glo 48 h, stronger effect = higher value
[21] = Rieske KO mouse fibroblast survival, CellTiter-Glo 72 h

CC1=C(/C=C/C(C)=C/C=C/C(C)=C/C(=O)O)C(C)(C)CCC1
inactive: nuclear beta-catenin stimulation ([1]; at 10 µM) 8.6% | insulin secretion stimulation [2] 1.8% | tube area decrease [4] -33.9% | GLP1 secretion stimulation [5] 14.4% | inhibition [9] -0.523% | mean signal [10] 223 | red/green cell ratio (normalised) [11] 0.69 | z-score [12, 20] -0.0661 and 0.992 | viability ([13]; at 0.000305 µM, OCI-C5x cells, with rucaparib 10 µM, 100% = cells with rucaparib alone) 106% | viability ([13]; at 0.000305 µM, OCI-C5x cells, without rucaparib) 135% | viability ([13]; at 0.000305 µM, OCI-P5x cells, with rucaparib 20 µM, 100% = cells with rucaparib alone) 102% | viability ([13]; at 0.000305 µM, OCI-P5x cells, without rucaparib) 120% | viability ([13]; at 0.00122 µM, OCI-C5x cells, with rucaparib 10 µM, 100% = cells with rucaparib alone) 106% | viability ([13]; at 0.00122 µM, OCI-C5x cells, without rucaparib) 121% | viability ([13]; at 0.00122 µM, OCI-P5x cells, with rucaparib 20 µM, 100% = cells with rucaparib alone) 105% | viability ([13]; at 0.00122 µM, OCI-P5x cells, without rucaparib) 119% | viability ([13]; at 0.00488 µM, OCI-C5x cells, with rucaparib 10 µM, 100% = cells with rucaparib alone) 124% | viability ([13]; at 0.00488 µM, OCI-C5x cells, without rucaparib) 115% | viability ([13]; at 0.00488 µM, OCI-P5x cells, with rucaparib 20 µM, 100% = cells with rucaparib alone) 108% | viability ([13]; at 0.00488 µM, OCI-P5x cells, without rucaparib) 120% | viability ([13]; at 0.0195 µM, OCI-C5x cells, with rucaparib 10 µM, 100% = cells with rucaparib alone) 106% | viability ([13]; at 0.0195 µM, OCI-C5x cells, without rucaparib) 111% | viability ([13]; at 0.0195 µM, OCI-P5x cells, with rucaparib 20 µM, 100% = cells with rucaparib alone) 104% | viability ([13]; at 0.0195 µM, OCI-P5x cells, without rucaparib) 115% | viability ([13]; at 0.0781 µM, OCI-C5x cells, with rucaparib 10 µM, 100% = cells with rucaparib alone) 103% | viability ([13]; at 0.0781 µM, OCI-C5x cells, without rucaparib) 122% | viability ([13]; at 0.0781 µM, OCI-P5x cells, with rucaparib 20 µM, 100% = cells with rucaparib alone) 101% | viability ([13]; at 0.0781 µM, OCI-P5x cells, without rucaparib) 115% | viability ([13]; at 0.313 µM, OCI-C5x cells, with rucaparib 10 µM, 100% = cells with rucaparib alone) 103% | viability ([13]; at 0.313 µM, OCI-C5x cells, without rucaparib) 114% | viability ([13]; at 0.313 µM, OCI-P5x cells, without rucaparib) 109% | viability ([13]; at 1.25 µM, OCI-C5x cells, with rucaparib 10 µM, 100% = cells with rucaparib alone) 101% | viability ([13]; at 1.25 µM, OCI-C5x cells, without rucaparib) 115% | viability ([13]; at 1.25 µM, OCI-P5x cells, without rucaparib) 105% | viability ([13]; at 5 µM, OCI-C5x cells, with rucaparib 10 µM, 100% = cells with rucaparib alone) 101% | viability ([13]; at 5 µM, OCI-C5x cells, without rucaparib) 104% | remaining NAD [14] 10 nM | luciferase signal [15] 20 AU | log fold change Tl+ flux (F380Y) 0.0395 | log fold change Tl+ flux (F380Y/beta1) 0.0141 | log fold change Tl+ flux (F380Y/beta2Delta) -0.0201
8.1%: nuclear beta-catenin stimulation ([1]; stimulation, at 2 µM)
1.34: normalised cell number [11, 18]
active: viability decrease [3] 102% | inhibition of viability [6] 102% | viability decrease (inhibition) [7] 142% | viability decrease (inhibition) [8] 104% | viability ([13]; at 0.313 µM, OCI-P5x cells, with rucaparib 20 µM, 100% = cells with rucaparib alone) 98.8% | viability ([13]; at 1.25 µM, OCI-P5x cells, with rucaparib 20 µM, 100% = cells with rucaparib alone) 92.2% | viability ([13]; at 5 µM, OCI-P5x cells, with rucaparib 20 µM, 100% = cells with rucaparib alone) 93.6% | viability ([13]; at 5 µM, OCI-P5x cells, without rucaparib) 99.6%
0.93: normalised cell number [11, 19]
0.0426 and 0.864: z-score [12, 21]

COc1c(N2CCNC(C)C2)c(F)cc2c(=O)c(C(=O)O)cn(C3CC3)c12 (stereo unspecified)
-12.4% and -7.73%: inhibition ([17]; cisplatin combo, at 0.5 µM)
-2.69% and -3.52%: inhibition ([17]; measured here: 5 uM single agent, at 5 µM)
inactive: nuclear beta-catenin stimulation ([1]; at 10 µM) 0.7% | insulin secretion stimulation [2] -1.15% | viability decrease [3] 6.2% | tube area decrease [4] -12.3% | GLP1 secretion stimulation [5] -2.4% | inhibition of viability [6] 25.9% | viability decrease (inhibition) [7] -16.2% | viability decrease (inhibition) [8] -9.8% | inhibition [9] -4.88% | mean signal [10] 254 | red/green cell ratio (normalised) [11] 0.98 and 0.92 | fold change ([16]; stronger effect = lower value, cell number ratio, induced over uninduced) 0.968 and 0.875 | z-score [12, 20] 0.506 and 0.393 | remaining NAD [14] 10 nM | luciferase signal [15] 72 AU | inhibition ([17]; at 0.5 µM) -18.4% and -24.4% | log fold change Tl+ flux (F380Y) -0.00177 | log fold change Tl+ flux (F380Y/beta1) -0.0535 | log fold change Tl+ flux (F380Y/beta2Delta) -0.045
1.74 and 1.47 and 1.16: fold change ([16]; measured here: relative caspase fold change +Dox/-Dox)
-26.5% and -51.5%: inhibition ([17]; cisplatin combo, at 5 µM)
6.38% and 0.318%: inhibition ([17]; BGB IC20 combo, at 0.005 µM)
10600 and 11400 and 9660: cell count ([16]; measured here: total cells with miR-34 induction, stronger effect = lower value)
1.11 and 1.05: normalised cell number [11, 19]
-11.2% and -13.7%: inhibition ([17]; BGB IC40 combo, at 0.005 µM)
2.5%: nuclear beta-catenin stimulation ([1]; stimulation, at 2 µM)
-11.7% and 20.2%: inhibition ([17]; BGB IC40 combo, at 0.05 µM)
10900 and 13100 and 11000: cell count ([16]; measured here: total cells without miR-34 induction)
1.12 and 1.14: normalised cell number [11, 18]
-15.7% and 18%: inhibition ([17]; cisplatin combo, at 0.05 µM)
-0.687 and -0.598: z-score [12, 21]
